High-throughput results from PubChem BioAssay.
Only some compounds are listed: those with a hit (about 6.5% of all), similar ones and a draw of the others.
Marburg entry inh – inhibitors of Marburg virus binding or cell entry; Potency, µM (top dose mostly 37.8 µM), most hits filed as inhibitors; Marburg virus pseudotyped entry inhibition, cell reporter; 300,000 compounds, 1.8% hits; calls by dose curve; tested in HEK293 cells
VACV mCherry inh – vaccinia inhibition (mCherry reporter) | Vaccinia virus mCherry reporter infection, fluorescence | Potency, µM (titrated, usually from 36.5 µM), usual class: inhibitors | 310,000 compounds, 0.63% hits | AID 720579; calls by dose curve; tested in A549 cells; note: nearly all actives have a fitted effect of over 35% in size
FMDV inh – foot and mouth disease virus antiviral activity | FMDV antiviral cell-based qHTS | Potency, µM (doses to about 57.9 µM), actives largely listed as inhibitors | 410,000 compounds, 1.2% hits; calls by dose curve; tested in HEK293T cells; note: read-out not given here; nearly all actives have a fitted effect of over 45% in size
VACV Venus inh – inhibitors of vaccinia virus (Venus reporter). Potency, µM (highest dose often 36.5 µM), most hits filed as inhibitors. AID 720580. 330,000 compounds, 0.46% hits. Vaccinia virus Venus reporter expression, fluorescence; calls by dose curve; tested in A549 cells; note: nearly all actives have a fitted effect of over 30% in size
HCMV inh – blocks human cytomegalovirus replication; AID 1259415; HFF cells, HCMV-luciferase reporter, 72 h; active compounds read low; activity change, negative = inhibition, % at 57.5 µM; 410,000 compounds, 4.5% hits; in the data active = activity change below about -60%; inconclusive = no clear call, values can overlap the other calls; inactive = above about -39%
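After 16 h attachment at 37C, HFF cells received test compound and HCMV-luciferase (1 PFU/cell); reporter luminescence read 72 h later, data normalized against buffer-only and known inhibitor Salinomycin.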
Lassa entry inh – Lassa virus entry inhibition | AID 540256 | Potency, µM (highest dose often 37.9 µM), most hits filed as inhibitors | 300,000 compounds, 1.2% hits | Lassa virus pseudotype entry inhibition, cell reporter; calls by dose curve; tested in HEK293 cells; note: nearly all actives have a fitted effect of over 50% in size
Hits are given with their value; n = inactive; u = inconclusive; x = no result given; ! = not confirmed by another sample; [ ] = another dose, or the depositor's remark.

SMILES	Marburg entry inh	VACV mCherry inh	FMDV inh	VACV Venus inh	HCMV inh	Lassa entry inh
O=[N+]([O-])c1ccc(O)c(/C=N/NC(=S)Nc2ccc(Cl)cc2Cl)c1	u	u	n	n	n	u
COC(=O)c1cnc(N2CCN(c3ccc(F)cc3)CC2)c2ccccc12	x	n[7.34 µM]	u	n[7.34 µM]	n	n
C=CCn1c(O)c(C(CC)=NCc2ccc3c(c2)OCO3)c(=O)[nH]c1=O	n	n	n	n	n	u
COc1cc2c(NC3CCN(C)CC3)nc(N3CCCN(C)CC3)nc2cc1OCCCCC(N)=O	x	n	x	n	x	x
CC(C)(C)C(=O)N1CCN(c2ccc(NC(=O)c3ccc([N+](=O)[O-])o3)cc2)CC1	u	11.2µM	n	u	-98.5	u
CCCc1nn2c(=O)cc(COC(=O)c3ccc(NC(=O)CCc4ccccc4)cc3)nc2s1	x	n	n	n	n	n
CCOC(=O)c1cnc(-n2nc(C)cc2C)nc1NC1CCCC1	11.2µM	n[7.34 µM]	u	n[7.34 µM]	-107.7	u
CCOc1ccc(CCNC(=O)CCC(=O)N2CCSc3ccccc32)cc1OCC	x	x	n	x	n	x
CCCC(=O)NC(c1cccc([N+](=O)[O-])c1)c1ccc2cccnc2c1O (centres undefined)	x	3.98µM	n	u	-98.5	x
CCN(CC)S(=O)(=O)c1ccc(NC(=O)c2ccc3c(=O)n4c(nc3c2)CCCCC4)cc1	u	u	28µM	u	-93	u
O=C1CCCN1c1ccc(S(=O)(=O)Nc2ccc3c(c2)OCCO3)cc1	u	u	x	u	-81	u
O=C(Nc1nc2c(s1)CCCC2)C1COc2ccccc2O1 (centres undefined)	u	n	n	n	n	5.8µM
Oc1ccc(C[C@H]2CN([C@@H](Cc3ccc(O)cc3)CN3CCC[C@@H]3CN3C(=S)NC[C@@H]3Cc3ccccc3)C(=S)N2CCc2ccccc2)cc1	x	n	n	n	n	x
O=C(N/N=C/c1sc(N2CCOCC2)nc1-c1ccccc1)c1ccc(O)cc1	n	n	n	n	n	u
Cc1cccn2c(=O)c3cc(C(=O)NC4CCCC4)c(=N)n(Cc4ccc(F)cc4)c3nc12	x	n[7.34 µM]	n	n[7.34 µM]	n	x
COc1ccc(C)cc1NC(=O)Cn1c(=O)ccc2cc(S(=O)(=O)N3CCC(C)CC3)ccc21	x	n	n	n	-114.1	n
CN1CCC(N(C)S(=O)(=O)c2ccc(NC(=O)COc3ccc(Cl)cc3)cc2)CC1	x	x	n	x	n	x
Cc1ccccc1/C=C\c1nc2ccccc2c(=O)n1Cc1ccccc1	u	n	u	n	n	n
CCCc1cc(=O)oc2c(C)c(OCC(=O)NCCCn3ccnc3)ccc12	n	n	n	n	n	n
CC(C)(C)C(=O)Nc1c(C(=O)N2CCN(c3ccc(F)cc3)CC2)oc2ccccc12	x	n	n	n	-82.4	n
CC(=O)C(Sc1ccc2nnc(-c3ccncc3)n2n1)C(C)=O	x	n	n	n	-62	x
CC1=C(c2ccc(C)c(C)c2)S(=O)(=O)N=C1N1CCC(C(=O)NCCc2ccc(Cl)cc2)CC1	4µM	n[7.34 µM]	n	n[7.34 µM]	n	x
COc1ccc(CNC(=O)C2CCN(C(=O)c3ccc(F)cc3)CC2)cc1OC	x	x	n	x	n	x
O=C(Nc1ccc(NC(=S)NC(=O)c2ccco2)cc1)c1ccccc1	u	n	n	n	n	n
O=[N+]([O-])c1ccc2c(c1)C=C/C2=C/c1ccccc1	x	n	x	n	x	x
SMILES	Marburg entry inh	VACV mCherry inh	FMDV inh	VACV Venus inh	HCMV inh	Lassa entry inh
O=C(CSc1nc2ccc(Cl)cc2[nH]1)NC1CCCc2ccccc21 (centres undefined)	u	n	28µM	n	-74	n
C[C@@H]1COc2cc(N3CCCCC3)ccc2S(=O)(=O)N1	x	x	x	x	n	x
Cc1ccc(C(C)C)cc1S(=O)(=O)NC1CC(C)(C)NC(C)(C)C1	13µM	n	n	n	n	u
COc1ccccc1CNc1ncnc2ccc(-c3cccc(NS(C)(=O)=O)c3)cc12	x	x	n	x	x	x
CCCC(=O)NCC(c1cccs1)S(=O)(=O)c1ccc(Cl)cc1 (centres undefined)	n	n	n	n	-103	u
Cc1ccc(C)c(NC(=O)CSc2n[nH]c(-c3ccccn3)n2)c1	u	7.94µM	n	u	u	u
O=C(Cc1ccc([N+](=O)[O-])cc1)N/N=C/c1ccc([N+](=O)[O-])o1	x	10µM	n	11.2µM	n	x
COc1cc(C(=O)NC(=S)N(C)Cc2ccccc2)cc(OC)c1OC	n	u	n	u	n	n
O=S(=O)(c1ccccc1)N1CCC2(CCN(c3cccc(-c4ccccc4)c3)CC2)CC1	x	x	n	x	x	x
CC1CCC(NC(=O)C2c3ccccc3C(=O)N2Cc2cccs2)CC1 (centres undefined)	n	n	n	n	n	3.5µM
NC(=O)CSc1ccc2nnc(-c3ccncc3)n2n1	x	n	x	n	x	x
O=C(NC1CCCCCCC1)C1c2ccccc2C(=O)N1Cc1cccs1 (centres undefined)	n	n	n	n	n	u
CC(CN1CCOCC1)OC(=O)Cc1ccc(Cl)cc1 (centres undefined)	n	n	n	n	n	n
Cc1ccc2nc(-c3ccc(NC(=O)COc4ccccc4)cc3)sc2c1	x	n	n	n	n	n
O=C1/C(=C/N(C(=O)c2ccco2)c2ccc(Br)cc2)Sc2ccccc21	u	n	11.2µM	n	x	u
O=C(CSc1nccn1Cc1ccc(F)cc1)Nc1nc2ccccc2s1	x	n	n	n	n	u
CCc1cccc2c3c([nH]c12)[C@](CC)(CC(=O)O)OCC3	n	x	x	x	x	x
O=[N+]([O-])c1c(Nc2ccc(O)cc2)cc(Cl)c2nonc12	x	u	22.4µM	u	-100.0	x
COc1ccc(-n2c(C)c(C(C)=O)c3cc(OC(=O)c4ccc(C)cc4)ccc32)cc1	x	n	n	n	-74.9	n
COc1cc2c(cc1OC)C(C)N(C(=O)c1c(C)noc1C)CC2 (centres undefined)	x	x	n	x	u	x
Cc1ccc(-c2cc(C(=O)N3CCCCCC3)no2)cc1	u	n	n	n	n	u
Cc1nn(-c2ccc(F)cc2)c(C)c1CNC(=O)c1ccc(-n2cc(NC(=O)c3ccoc3)cn2)cc1	x	n	n	n	x	x
COc1ccc(NS(=O)(=O)c2cccc(NC(=O)C3=NN(c4ccccc4)C(=O)CC3)c2)cc1	x	x	u	x	n	x
O=[N+]([O-])/C=C/c1ccc2c(c1)OCO2	u	x	x	x	x	3.3µM
CCn1ncc(C2=NOC(C(=O)NCc3ccc(Cl)cc3)C2)c1C (centres undefined)	u	x	n	x	-81	n
SMILES	Marburg entry inh	VACV mCherry inh	FMDV inh	VACV Venus inh	HCMV inh	Lassa entry inh
COc1cc(OC)c(C(=O)/C=C/c2ccccc2)c(O)c1O	x	u	25.1µM	u	n	x
CCc1ccc(/C=C/C(=O)c2cc(Br)ccc(=O)c2O)cc1	u	x	n	u	-106	u
Cc1cc(C(=O)NNC(=O)c2ccc(C(F)(F)F)cc2)no1	n	n	n	n	n	u
COC(=O)c1cc(Sc2c(Cl)cccc2Cl)ccn1	11µM	n	n	n	n	n
COc1ccc(S(=O)(=O)N2CCCCCC2)cc1C(=O)N(C)CCOc1ccc(Cl)cc1	u	n	u	n	n	18µM
c1ccc(Sc2ncnc3ccccc23)cc1	n	u	n	n	-74	n
